From PubChem BioAssay (NCATS)
Inconclusive results are not listed. Values without a mark were called inactive. The source made the active and inactive calls. The call rests on the fitted dose curve; in most records, active means well fitted activation curve with a large enough effect; inconclusive means small, poorly fitted or top-dose-only effect; inactive means no such curve, though single readings can be large or run the other way.

molecular target: Cellular tumor antigen p53 (Homo sapiens) (UniProt P04637); test: Primary qHTS for small molecule compounds that upregulate eGFP-tagged delta133p53alpha (in N-terminal) cells. (AID 2060322); settings: NCI-H358 eGFP-delta133p53alpha fluorescence, 24 h; activation: hits give high values; further: nearly all actives have a fitted effect of over 75% in size;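 on activation: series mostly up to about 56 µM; 0% = DMSO vehicle and 100% = reference activator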
Sequence (P04637 whole entry, looked up): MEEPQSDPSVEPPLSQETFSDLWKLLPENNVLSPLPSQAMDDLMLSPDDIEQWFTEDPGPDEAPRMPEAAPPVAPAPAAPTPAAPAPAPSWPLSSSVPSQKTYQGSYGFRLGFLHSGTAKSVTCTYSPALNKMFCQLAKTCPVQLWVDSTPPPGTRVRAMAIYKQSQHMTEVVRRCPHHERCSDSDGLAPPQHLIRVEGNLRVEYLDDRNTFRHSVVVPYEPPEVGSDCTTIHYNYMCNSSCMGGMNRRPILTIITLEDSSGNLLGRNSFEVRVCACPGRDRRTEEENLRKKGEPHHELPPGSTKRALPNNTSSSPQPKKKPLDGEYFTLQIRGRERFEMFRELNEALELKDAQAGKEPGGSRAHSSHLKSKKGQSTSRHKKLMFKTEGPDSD
In short: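 NCI-H358 cells pre-induced 24 h with 10 ng/ml doxycycline to express N-terminal eGFP-delta133p53alpha, then dosed 24 h at 37C without doxycycline; fixed, Hoechst-stained, GFP intensity by laser scanning cytometry, normalized to DMSO (0%) and 57.5 uM 5-azacytidine (100%).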
Potency means the concentration at half of the fitted maximal effect.

Structure (SMILES)	activation [%]	Potency
CC(C)(O)/C=C/C(=O)[C@](C)(O)[C@H]1[C@H](O)C[C@@]2(C)[C@@H]3CC=C4[C@@H](C=C(O[C@@H]5O[C@H](CO)[C@@H](O)[C@H](O)[C@H]5O)C(=O)C4(C)C)[C@]3(C)C(=O)C[C@]12C	-13.7	
CC(C)CC(=O)OC[C@@]1(O)C[C@@]23CC[C@H]4[C@@](C)(CCC[C@@]4(C)C(=O)O)[C@@H]2CC[C@@H]1C3	-13	
COC(=O)C[C@@H]1C(C(=O)O)=CO[C@@H](O[C@@H]2O[C@H](CO)[C@@H](O)[C@H](O)[C@H]2O)/C1=C\COC(=O)/C=C/c1ccc(O)c(OC)c1	6.87	
COc1ccc(CCO[C@@H]2O[C@H](CO[C@@H]3OC[C@H](O)[C@H](O)[C@H]3O)[C@@H](O)[C@H](O)[C@H]2O)cc1	-20.6	
CC1(C)CC[C@]2(C(=O)O)CC[C@]3(C)C(=CCC4[C@@]5(C)C[C@@H](O)[C@H](O)[C@](C)(CO)C5CC[C@]43C)[C@@H]2[C@@H]1O (stereo partly drawn)	12.5	
C=C1C(=O)OC2CC(C)C(CCC(C)=O)=CCC12 (stereo not drawn)		16.9 µM (active)
COc1ccc(C2Oc3c(OC)cc(CCCO)cc3C2COC2OC(CO)C(O)C(O)C2O)cc1OC (stereo not drawn)	-3.82	
CC/C=C\[C@H](O)[C@H](O)C1=C(C)C(=O)[C@]2(O1)C(=O)N[C@@](OC)(C(=O)c1ccccc1)[C@@H]2O	-6.87	
CCCCC1CCN(CCCC(=O)c2ccccc2C)CC1	17	
COc1cc(O)c2c(c1)C1=C[C@H](O)[C@@H](O)C[C@]1(C)OC2=O	1.53	
NC(=O)C1=CC2C3C=CC2C(OC3=O)O1 (stereo not drawn)	27.5	
CC(=O)/C=C/C1(O)C(C)CC(O[C@@H]2O[C@H](CO)[C@@H](O)[C@H](O)[C@H]2O)CC1(C)C (stereo partly drawn)	2.68	
CCCCC1CCC(c2nc(-c3ccncc3)no2)CC1 (stereo not drawn)	-6.68	
O=C(N/N=C/c1ccc(O)c(O)c1)c1cc2ccccc2cc1O	4.33	
N#Cc1ccc(-c2ccc(S(=O)(=O)Nc3cccc(N)n3)cc2)cc1	2.86	
C=C1/C(=C/C=C2\CCC[C@]3(C)[C@@H]([C@H](C)CC[C@@H](O)C(C)(C)O)CC[C@@H]23)C[C@@H](O)C[C@@H]1O	10.3	
CC(=O)OC(C)(C)/C=C/C(=O)[C@](C)(O)C1[C@H](O)C[C@@]2(C)[C@@H]3CC=C4[C@@H](C[C@H](O[C@@H]5O[C@H](CO)[C@@H](O)[C@H](O)[C@H]5O)C(=O)C4(C)C)[C@]3(C)C(=O)C[C@]12C (stereo partly drawn)	-10.7	
CC(=O)O[C@@H]1[C@H](O[C@@H]2O[C@H](CO)[C@@H](O)[C@H](O)[C@H]2O)[C@@H](O[C@@H]2O[C@@H](C)[C@H](O)[C@@H](O[C@@H]3O[C@H](CO)[C@@H](O)[C@H](O)[C@H]3O)[C@H]2O)[C@H](OC(=O)C23CCC4(C)C(=CCC5C6(C)CC(O)C(O[C@@H]7O[C@H](C(=O)O)[C@@H](O)[C@H](O)[C@H]7O)C(C)(C(=O)O)C6CCC54C)C2CC(C)(C)CC3O)O[C@@H]1C (stereo partly drawn)	22.9	
